Among all 5,500 compounds or so, about 2,000 (36%) were called active. Another 18% or so got no clear call; they are omitted. Cut-off read from the data, not from the text of the source: active = normalized growth mostly below about 0.91 (no sharp cut-off); inconclusive = no clear call, values can overlap the other calls; inactive = mostly above about 0.92. The list shows a part of the results.
Assay: chemical genetic growth profiling, strain panel (AID 1159580);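 note: tested at 20 µM; growth read once vehicle control cultures reached saturation at 30 °C; 1 = growth at the plate median or of vehicle wells; lower values mean less growth of the strain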
Conditions: growth OD

Measured: normalized growth

CC(C)C1CCC(C(=O)N[C@@H](Cc2ccccc2)C(=O)O)CC1 (some centres not stated)
inactive: S. cerevisiae deletion strains, locus YJR075W, strain HOC1, stronger effect = lower value 0.992 | S. cerevisiae deletion strains, locus YKL009W, strain mrt4, stronger effect = lower value 0.963 | S. cerevisiae deletion strains, locus YKL068W, stronger effect = lower value 1 | S. cerevisiae deletion strains, locus YKL085W, strain MDH1 (second series), stronger effect = lower value 1 | S. cerevisiae deletion strains, locus YKL085W, strain MDH1, stronger effect = lower value 1 | S. cerevisiae deletion strains, locus YKL160W, strain elf1, stronger effect = lower value 0.971 | S. cerevisiae deletion strains, locus YKL190W, strain CNB1, stronger effect = lower value 0.976 | S. cerevisiae deletion strains, locus YKR001C, strain vps1, stronger effect = lower value 1.04 | S. cerevisiae deletion strains, locus YKR026C, strain gcn3, stronger effect = lower value 0.974 | S. cerevisiae deletion strains, locus YKR091W, strain srl3, stronger effect = lower value 0.978 | S. cerevisiae deletion strains, locus YLL001W, strain dnm1, stronger effect = lower value 0.957 | S. cerevisiae deletion strains, locus YLL026W, stronger effect = lower value 0.981 | S. cerevisiae deletion strains, locus YLL041C, strain sdh2, stronger effect = lower value 0.961 | S. cerevisiae deletion strains, locus YLR027C, strain aat2, stronger effect = lower value 0.985 | S. cerevisiae deletion strains, locus YLR039C, strain RIC1, stronger effect = lower value 0.969 | S. cerevisiae deletion strains, locus YLR058C, strain SHM2, stronger effect = lower value 1 | S. cerevisiae deletion strains, locus YLR102C, strain apc9, stronger effect = lower value 0.999 | S. cerevisiae deletion strains, locus YLR113W, strain HOG1, stronger effect = lower value 1.02 | S. cerevisiae deletion strains, locus YLR221C, strain rsa3, stronger effect = lower value 0.987 | S. cerevisiae deletion strains, locus YLR258W, strain gsy2, stronger effect = lower value 0.987 | S. cerevisiae deletion strains, locus YLR262C, strain YPT6 (second series), stronger effect = lower value 0.955 | S. cerevisiae deletion strains, locus YLR262C, strain YPT6, stronger effect = lower value 0.964 | S. cerevisiae deletion strains, locus YLR268W, strain sec22, stronger effect = lower value 1.01 | S. cerevisiae deletion strains, locus YLR320W, strain mms22, stronger effect = lower value 0.979 | S. cerevisiae deletion strains, locus YLR330W, strain CHS5, stronger effect = lower value 1 | S. cerevisiae deletion strains, locus YLR342W, strain FKS1 (second series), stronger effect = lower value 0.965 | S. cerevisiae deletion strains, locus YLR342W, strain FKS1, stronger effect = lower value 0.979 | S. cerevisiae deletion strains, locus YLR357W, strain rsc2, stronger effect = lower value 0.971 | S. cerevisiae deletion strains, locus YLR370C, strain arc18, stronger effect = lower value 0.959 | S. cerevisiae deletion strains, locus YLR371W, strain rom2, stronger effect = lower value 1.01 | S. cerevisiae deletion strains, locus YLR384C, strain iki3, stronger effect = lower value 0.965 | S. cerevisiae deletion strains, locus YLR418C, strain cdc73, stronger effect = lower value 1.05 | S. cerevisiae deletion strains, locus YML016C, strain PPZ1, stronger effect = lower value 1 | S. cerevisiae deletion strains, locus YML032C, strain rad52, stronger effect = lower value 1.02 | S. cerevisiae deletion strains, locus YML120C, strain ndi1, stronger effect = lower value 0.97 | S. cerevisiae deletion strains, locus YML124C, strain tub3, stronger effect = lower value 1.02 | S. cerevisiae deletion strains, locus YMR058W, strain fet3, stronger effect = lower value 0.98 | S. cerevisiae deletion strains, locus YMR078C, strain ctf18, stronger effect = lower value 1.02 | S. cerevisiae deletion strains, locus YMR125W, strain sto1, stronger effect = lower value 0.966 | S. cerevisiae deletion strains, locus YMR129W, stronger effect = lower value 0.977 | S. cerevisiae deletion strains, locus YMR205C, strain PFK2, stronger effect = lower value 0.967 | S. cerevisiae deletion strains, locus YMR223W, strain ubp8, stronger effect = lower value 1.02 | S. cerevisiae deletion strains, locus YMR231W, strain pep5, stronger effect = lower value 0.971 | S. cerevisiae deletion strains, locus YMR263W, strain SAP30, stronger effect = lower value 0.974 | S. cerevisiae deletion strains, locus YMR307W, strain GAS1, stronger effect = lower value 0.998 | S. cerevisiae deletion strains, locus YNL067W, strain RPL9B, stronger effect = lower value 0.999 | S. cerevisiae deletion strains, locus YNL071W, strain lat1, stronger effect = lower value 0.979 | S. cerevisiae deletion strains, locus YNL128W, strain TEP1, stronger effect = lower value 0.971 | S. cerevisiae deletion strains, locus YNL153C, strain GIM3, stronger effect = lower value 1 | S. cerevisiae deletion strains, locus YNL183C, strain NPR1, stronger effect = lower value 0.955 | S. cerevisiae deletion strains, locus YNL209W, strain ssb2, stronger effect = lower value 0.963 | S. cerevisiae deletion strains, locus YNL233W, strain BNI4, stronger effect = lower value 1.01 | S. cerevisiae deletion strains, locus YNL248C, strain rpa49, stronger effect = lower value 0.976 | S. cerevisiae deletion strains, locus YNL250W, strain rad50, stronger effect = lower value 1.01 | S. cerevisiae deletion strains, locus YNL271C, strain bni1, stronger effect = lower value 1.01 | S. cerevisiae deletion strains, locus YNL298W, strain CLA4, stronger effect = lower value 1.01 | S. cerevisiae deletion strains, locus YNL307C, strain MCK1, stronger effect = lower value 1.03 | S. cerevisiae deletion strains, locus YNL322C, strain KRE1 (second series), stronger effect = lower value 0.992 | S. cerevisiae deletion strains, locus YNL322C, strain KRE1, stronger effect = lower value 0.998 | S. cerevisiae deletion strains, locus YNR049C, strain mso1, stronger effect = lower value 0.975 | S. cerevisiae deletion strains, locus YNR052C, strain pop2, stronger effect = lower value 1.01 | S. cerevisiae deletion strains, locus YOL006C, strain TOP1, stronger effect = lower value 1.03 | S. cerevisiae deletion strains, locus YOL012C, strain htz1 1.07 | S. cerevisiae deletion strains, locus YOL147C, strain pex11, stronger effect = lower value 1.02 | S. cerevisiae deletion strains, locus YOR001W, strain rrp6, stronger effect = lower value 0.967 | S. cerevisiae deletion strains, locus YOR061W, strain CKA2, stronger effect = lower value 1 | S. cerevisiae deletion strains, locus YOR069W, strain VPS5, stronger effect = lower value 0.994 | S. cerevisiae deletion strains, locus YOR070C, strain gyp1, stronger effect = lower value 0.974 | S. cerevisiae deletion strains, locus YOR080W, strain dia2, stronger effect = lower value 0.977 | S. cerevisiae deletion strains, locus YOR083W, strain WHI5, stronger effect = lower value 0.984 | S. cerevisiae deletion strains, locus YOR106W, strain vam3, stronger effect = lower value 0.981 | S. cerevisiae deletion strains, locus YOR136W, strain idh2, stronger effect = lower value 1.02 | S. cerevisiae deletion strains, locus YOR144C, strain elg1, stronger effect = lower value 1.01 | S. cerevisiae deletion strains, locus YOR184W, strain ser1, stronger effect = lower value 1 | S. cerevisiae deletion strains, locus YOR231W, strain MKK1, stronger effect = lower value 0.966 | S. cerevisiae deletion strains, locus YOR265W, strain rbl2, stronger effect = lower value 0.975 | S. cerevisiae deletion strains, locus YOR270C, strain vph1, stronger effect = lower value 0.949 | S. cerevisiae deletion strains, locus YOR290C, strain snf2, stronger effect = lower value 0.962 | S. cerevisiae deletion strains, locus YOR316C, strain cot1, stronger effect = lower value 1 | S. cerevisiae deletion strains, locus YPL051W, strain arl3, stronger effect = lower value 0.976 | S. cerevisiae deletion strains, locus YPL055C, strain LGE1, stronger effect = lower value 0.996 | S. cerevisiae deletion strains, locus YPL078C, strain atp4, stronger effect = lower value 0.974 | S. cerevisiae deletion strains, locus YPL106C, strain sse1, stronger effect = lower value 0.96 | S. cerevisiae deletion strains, locus YPL240C, strain hsp82, stronger effect = lower value 0.981 | S. cerevisiae deletion strains, locus YPL241C, strain CIN2, stronger effect = lower value 0.983 | S. cerevisiae deletion strains, locus YPL256C, strain CLN2, stronger effect = lower value 0.982 | S. cerevisiae deletion strains, locus YPR119W, strain clb2, stronger effect = lower value 1.01 | S. cerevisiae deletion strains, locus YPR141C, strain kar3, stronger effect = lower value 1.02 | S. cerevisiae deletion strains, locus YPR163C, strain tif3, stronger effect = lower value 1.02 | S. cerevisiae deletion strains, locus YPR167C, strain met16, stronger effect = lower value 1.01 | S. cerevisiae deletion strains, strain wtn01, stronger effect = lower value 1 | S. cerevisiae strains, strain wild type, stronger effect = lower value 0.986

— PubChem BioAssay AID1159580 (chemical genetic matrix, 2015)
